{"source": "PubChem BioAssay (EPA / NIEHS)", "key": {"[1]": {"assay": "ATG_EGR_CIS: Attagene CIS-FACTORIAL HepG2 Assay for human Early Growth Response 1 (EGR1) (AID 2282938)", "details": "HepG2 Attagene CIS-FACTORIAL EGR reporter mRNA; actives raise or lower the signal", "summary_of_the_method": "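Read-out: fluorescent reporter-mRNA fragments resolved by capillary electrophoresis after RT-PCR, 24 h post-dose in transiently transfected HepG2. Endogenous transcription-factor activity reported via cis-element-regulated reporter units; gain or loss fitted relative to DMSO.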"}, "[2]": {"assay": "ATG_M_19_CIS: Attagene CIS-FACTORIAL HepG2 Assay for M19 Transcription Factor (Internal Marker) (AID 2282939)", "details": "HepG2 Attagene CIS-FACTORIAL M19 internal marker reporter; actives raise or lower the signal", "summary_of_the_method": "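HepG2 cells transiently transfected with cis-regulated multiplexed reporter units, dosed 24 h. Reporter mRNA quantified by RT-PCR and capillary electrophoresis; internal background marker fitted bidirectionally versus DMSO.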"}, "[3]": {"assay": "ATG_ERE_CIS: Attagene CIS-FACTORIAL HepG2 Assay for Estrogen Response Element (ERE) (AID 2282940)", "details": "HepG2 ERE cis-reporter, Attagene RNA transcript; actives raise or lower the signal", "summary_of_the_method": "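HepG2 cells transiently transfected with multiplexed cis-element reporter units, measuring endogenous transcription factor activity; ERE reporter mRNA quantified after 24 h exposure by RT-PCR, fluorescent labelling, HpaI digestion and capillary electrophoresis. Bidirectional change versus DMSO.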"}, "[4]": {"assay": "ATG_Ets_CIS: Attagene CIS-FACTORIAL HepG2 Assay for human Erythroblast Transformation Specific (ETS) (AID 2282941)", "details": "HepG2 ETS cis-reporter transcription; AC50: actives raise or lower the signal unless noted; outcome: actives raise or lower the signal unless noted", "summary_of_the_method": "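Bidirectional fit versus DMSO of reporter mRNA signal, detected by RT-PCR and capillary electrophoresis in HepG2 cells transiently transfected with cis-element reporters and dosed 24 h.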"}, "[5]": {"target": "Hepatocyte nuclear factor 3-beta (Homo sapiens) (UniProt Q9Y261)", "sequence (Q9Y261 whole entry, looked up)": "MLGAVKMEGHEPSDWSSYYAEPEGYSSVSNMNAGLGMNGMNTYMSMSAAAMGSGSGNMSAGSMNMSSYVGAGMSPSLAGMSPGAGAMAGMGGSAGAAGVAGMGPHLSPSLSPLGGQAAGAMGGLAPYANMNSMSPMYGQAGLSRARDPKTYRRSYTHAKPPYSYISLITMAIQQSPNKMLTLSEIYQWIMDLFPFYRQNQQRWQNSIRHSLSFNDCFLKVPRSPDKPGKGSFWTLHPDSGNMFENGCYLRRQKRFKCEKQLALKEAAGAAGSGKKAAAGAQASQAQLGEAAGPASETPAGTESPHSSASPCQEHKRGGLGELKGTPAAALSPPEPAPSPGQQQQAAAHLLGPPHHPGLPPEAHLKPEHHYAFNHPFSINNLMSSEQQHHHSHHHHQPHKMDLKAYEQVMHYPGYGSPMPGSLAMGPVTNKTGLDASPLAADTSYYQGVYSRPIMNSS", "assay": "ATG_FoxA2_CIS: Attagene CIS-FACTORIAL HepG2 Assay for human Forkhead box A2 (FOXA2) (AID 2282942)", "details": "HepG2 cis-reporter transcription factor activity, 24 h; actives raise or lower the signal", "summary_of_the_method": "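Readout: fluorescent reporter transcripts resolved by capillary electrophoresis after RT-PCR. Transiently transfected HepG2, 24 h compound exposure, endogenous TF activity at cis promoter elements. Gain or loss of signal fitted relative to DMSO.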"}, "[6]": {"assay": "ATG_FoxO_CIS: Attagene CIS-FACTORIAL HepG2 Assay for human Forkhead box O (FoxO) (AID 2282943)", "details": "HepG2 Attagene cis-reporter, FoxO element, mRNA; actives raise or lower the signal", "summary_of_the_method": "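HepG2, transient MRTU transfection (cis element, endogenous TFs). Dose 24 h. TriZol RNA → oligo(dT) RT → PCR → 6-FAM primer extension → HpaI cut → CE. Gain/loss vs DMSO.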"}, "[7]": {"assay": "ATG_GATA_CIS: Attagene CIS-FACTORIAL HepG2 Assay for human GATA Binding Protein (AID 2282944)", "details": "HepG2 GATA cis-element reporter, Attagene multiplex mRNA; actives raise or lower the signal", "summary_of_the_method": "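HepG2 cells transiently transfected with multiplexed cis-element reporter units measure endogenous GATA activity; after 24 h compound exposure, reporter mRNA quantified by RT-PCR and capillary electrophoresis. Changes fitted in both directions vs DMSO.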"}, "[8]": {"assay": "ATG_GLI_CIS: Attagene CIS-FACTORIAL HepG2 Assay for human Zinc Finger Protein GLI1 (AID 2282945)", "details": "HepG2, Attagene cis-factorial reporter mRNA, GLI element; actives raise or lower the signal", "summary_of_the_method": "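Bidirectional curve fits relative to DMSO, using reporter mRNA levels from RT-PCR plus capillary electrophoresis. Cells were HepG2 transiently carrying cis-regulated reporter constructs, harvested 24 h after dosing.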"}, "[9]": {"assay": "ATG_GRE_CIS: Attagene CIS-FACTORIAL HepG2 Assay for human Glucocorticoid Response Elements (GRE) (AID 2282947)", "details": "HepG2 GRE cis-reporter, Attagene multiplex mRNA; AC50: actives raise or lower the signal unless noted; outcome: actives raise or lower the signal unless noted", "summary_of_the_method": "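Reporter transcripts read by RT-PCR with capillary electrophoresis fluorescence after a 24 h chemical exposure of HepG2 cells transiently transfected with multiple cis-element reporter units. Gain or loss fitted against DMSO.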"}, "[10]": {"assay": "ATG_ISRE_CIS: Attagene CIS-FACTORIAL HepG2 Assay for human Interferon Regulatory Factor 1 (IRF1) binding to an Interferon-Stimulated Response Element (ISRE) (AID 2282948)", "details": "HepG2 ISRE cis-reporter (Attagene), mRNA transcription readout; actives raise or lower the signal", "summary_of_the_method": "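Uses HepG2 liver cells transfected with cis-regulated reporters and measures mRNA 24 h post-dosing through RT-PCR, primer-extension labelling and capillary electrophoresis, with DMSO as negative control.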"}, "[11]": {"assay": "ATG_M_32_CIS: Attagene CIS-FACTORIAL HepG2 Assay for M32 Transcription Factor (Internal Marker) (AID 2282949);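 note: background control marker of the multiplexed CIS panel rather than a real target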", "details": "HepG2 Attagene cis-factorial M32 reporter, mRNA; actives raise or lower the signal", "summary_of_the_method": "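HepG2 human liver cells transiently transfected with cis-promoter-driven multiple reporter transcription units, dosed 24 h. Reporter mRNA quantified by RT-PCR, FAM-labelled primer extension, HpaI digest and capillary electrophoresis; bidirectional fit versus DMSO baseline.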"}, "[12]": {"assay": "ATG_M_06_CIS: Attagene CIS-FACTORIAL HepG2 Assay for M06 Transcription Factor (Internal Marker) (AID 2282950)", "details": "HepG2 Attagene CIS-FACTORIAL M06 internal marker reporter; actives raise or lower the signal", "summary_of_the_method": "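Internal background marker within multiplexed cis-reporter HepG2 system. Cells transiently transfected, dosed 24 h; reporter mRNA measured by RT-PCR, HpaI digestion and capillary electrophoresis. Bidirectional fit relative to DMSO.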"}, "[13]": {"target": "Hypoxia-inducible factor 1-alpha (Homo sapiens) (UniProt Q16665)", "sequence (Q16665 whole entry, looked up)": "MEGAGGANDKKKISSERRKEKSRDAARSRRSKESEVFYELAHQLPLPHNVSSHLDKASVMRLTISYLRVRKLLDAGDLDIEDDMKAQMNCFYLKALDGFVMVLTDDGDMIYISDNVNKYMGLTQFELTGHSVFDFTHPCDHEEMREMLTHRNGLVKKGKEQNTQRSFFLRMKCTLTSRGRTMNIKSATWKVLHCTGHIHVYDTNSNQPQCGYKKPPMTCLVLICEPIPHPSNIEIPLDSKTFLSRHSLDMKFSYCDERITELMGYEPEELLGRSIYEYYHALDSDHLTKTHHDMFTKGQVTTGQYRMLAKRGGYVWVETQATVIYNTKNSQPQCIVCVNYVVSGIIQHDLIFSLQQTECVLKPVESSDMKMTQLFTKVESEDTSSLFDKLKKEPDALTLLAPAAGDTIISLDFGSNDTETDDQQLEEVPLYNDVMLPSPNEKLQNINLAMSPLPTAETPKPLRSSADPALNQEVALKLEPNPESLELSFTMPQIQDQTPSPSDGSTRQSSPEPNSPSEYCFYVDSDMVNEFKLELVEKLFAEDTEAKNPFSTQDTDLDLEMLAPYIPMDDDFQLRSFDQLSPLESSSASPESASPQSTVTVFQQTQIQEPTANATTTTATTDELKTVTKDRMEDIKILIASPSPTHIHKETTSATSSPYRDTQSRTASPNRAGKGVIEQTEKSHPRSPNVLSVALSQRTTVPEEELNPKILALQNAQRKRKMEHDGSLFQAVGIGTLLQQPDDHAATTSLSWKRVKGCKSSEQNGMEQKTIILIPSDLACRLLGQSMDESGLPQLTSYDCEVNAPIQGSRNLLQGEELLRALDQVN", "assay": "ATG_HIF1a_CIS: Attagene CIS-FACTORIAL HepG2 Assay for human Hypoxia Inducible Factor 1 (HIF1A) (AID 2282951)", "details": "HepG2 Attagene cis-factorial HIF1a reporter transcription; actives raise or lower the signal", "summary_of_the_method": "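RT-PCR/capillary electrophoresis fluorescence readout of reporter transcripts from endogenous-TF-driven cis elements in transfected HepG2 cells, 24 h exposure; activity fitted in both directions against DMSO controls.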"}, "[14]": {"target": "Hepatocyte nuclear factor 6 (Homo sapiens) (UniProt Q9UBC0)", "sequence (Q9UBC0 whole entry, looked up, the tested form may be a part)": "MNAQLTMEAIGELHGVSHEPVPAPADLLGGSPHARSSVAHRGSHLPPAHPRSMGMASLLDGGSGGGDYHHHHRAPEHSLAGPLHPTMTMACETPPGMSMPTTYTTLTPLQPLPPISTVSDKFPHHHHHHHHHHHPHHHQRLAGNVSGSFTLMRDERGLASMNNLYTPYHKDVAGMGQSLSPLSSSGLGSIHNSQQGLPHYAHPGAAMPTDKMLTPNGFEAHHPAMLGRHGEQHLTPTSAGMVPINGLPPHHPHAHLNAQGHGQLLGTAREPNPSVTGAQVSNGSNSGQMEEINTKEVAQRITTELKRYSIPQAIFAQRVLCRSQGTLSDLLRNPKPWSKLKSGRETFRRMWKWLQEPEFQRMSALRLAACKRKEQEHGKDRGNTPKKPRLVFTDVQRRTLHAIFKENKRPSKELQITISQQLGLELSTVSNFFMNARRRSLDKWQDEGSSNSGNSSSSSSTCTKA", "assay": "ATG_HNF6_CIS: Attagene CIS-FACTORIAL HepG2 Assay for human Hepatocyte Nuclear Factor 6 (HNF6) (AID 2282952)", "details": "HepG2 Attagene cis-factorial HNF6 reporter transcription; actives raise or lower the signal", "summary_of_the_method": "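Twenty-four-hour chemical treatment of reporter-transfected HepG2 cells precedes RNA isolation, DNase-treated reverse transcription and PCR of reporter sequences. Labelled fragments are sized by capillary electrophoresis and fitted bidirectionally versus DMSO.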"}, "[15]": {"target": "Heat shock factor protein 1 (Homo sapiens) (UniProt Q00613)", "sequence (Q00613 whole entry, looked up)": "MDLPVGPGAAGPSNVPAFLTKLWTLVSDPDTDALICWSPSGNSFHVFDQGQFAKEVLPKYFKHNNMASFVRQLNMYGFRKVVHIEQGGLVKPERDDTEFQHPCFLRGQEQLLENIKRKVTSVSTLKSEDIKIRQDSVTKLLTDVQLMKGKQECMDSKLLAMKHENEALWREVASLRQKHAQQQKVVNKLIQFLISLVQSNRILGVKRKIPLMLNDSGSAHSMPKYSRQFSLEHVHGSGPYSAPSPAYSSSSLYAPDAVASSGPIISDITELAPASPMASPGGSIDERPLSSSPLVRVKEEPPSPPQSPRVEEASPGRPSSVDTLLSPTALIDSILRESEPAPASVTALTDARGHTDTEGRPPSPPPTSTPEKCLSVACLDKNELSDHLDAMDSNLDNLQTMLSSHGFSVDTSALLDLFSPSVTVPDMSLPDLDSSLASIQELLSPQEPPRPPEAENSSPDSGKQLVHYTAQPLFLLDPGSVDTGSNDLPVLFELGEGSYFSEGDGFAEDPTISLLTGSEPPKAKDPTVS", "assay": "ATG_HSE_CIS: Attagene CIS-FACTORIAL HepG2 Assay for human Heat Shock Transcription Factor 1 (HSE) (AID 2282953)", "details": "HepG2 HSE cis-reporter, Attagene RNA transcription; actives raise or lower the signal", "summary_of_the_method": "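HepG2 cells transfected with cis-promoter reporter units sensing endogenous transcription factor activity; reporter mRNA quantified 24 h post-dose by RT-PCR and capillary electrophoresis of 6-FAM-labelled products. Bidirectional fitting against DMSO.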"}, "[16]": {"assay": "ATG_MRE_CIS: Attagene CIS-FACTORIAL HepG2 Assay for human Metal Responsive Element (MRE) (AID 2282954)", "details": "HepG2 MRE cis-reporter transcription, Attagene multiplex; actives raise or lower the signal", "summary_of_the_method": "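Endogenous MRE-dependent transcription read as reporter mRNA in transiently transfected human HepG2 cells at 24 h. RNA reverse-transcribed, PCR-amplified, labelled and resolved by capillary electrophoresis; gain or loss relative to DMSO.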"}, "[17]": {"assay": "ATG_PBREM_CIS: Attagene CIS-FACTORIAL HepG2 Assay for human Phenobarbital-responsive Enhancer Module (PBREM) (AID 2282955)", "details": "HepG2 PBREM cis-reporter, Attagene multiplexed transcription; actives raise or lower the signal", "summary_of_the_method": "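Reporter mRNA read by RT-PCR, 6-FAM primer extension, HpaI digestion and capillary electrophoresis. Transfected HepG2 cells, 24 h compound exposure. Gain or loss of signal fitted bidirectionally relative to DMSO baseline.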"}, "[18]": {"target": "Paired box protein Pax-6 (Homo sapiens) (UniProt P26367)", "sequence (P26367 whole entry, looked up)": "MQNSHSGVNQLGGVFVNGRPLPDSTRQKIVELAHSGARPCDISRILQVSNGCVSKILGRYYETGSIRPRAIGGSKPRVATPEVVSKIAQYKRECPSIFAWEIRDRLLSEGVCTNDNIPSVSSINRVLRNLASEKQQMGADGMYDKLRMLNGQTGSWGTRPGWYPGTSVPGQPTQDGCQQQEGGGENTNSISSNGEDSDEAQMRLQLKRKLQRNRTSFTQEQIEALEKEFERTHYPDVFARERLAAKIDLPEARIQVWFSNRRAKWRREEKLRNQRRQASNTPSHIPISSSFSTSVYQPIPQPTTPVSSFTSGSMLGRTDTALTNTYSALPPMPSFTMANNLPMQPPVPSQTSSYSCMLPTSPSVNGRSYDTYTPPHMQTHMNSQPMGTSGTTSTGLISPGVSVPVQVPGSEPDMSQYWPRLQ", "assay": "ATG_Pax6_CIS: Attagene CIS-FACTORIAL HepG2 Assay for human Paired Box 6 (PAX6) (AID 2282956)", "details": "HepG2 CIS-FACTORIAL PAX6 reporter transcription, RNA readout; actives raise or lower the signal", "summary_of_the_method": "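DMSO-referenced bidirectional fits of reporter mRNA fluorescence; HepG2 with transient cis-promoter MRTUs, 24 h post-dose, RT-PCR plus capillary electrophoresis detection.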"}, "[19]": {"assay": "ATG_PXRE_CIS: Attagene CIS-FACTORIAL HepG2 Assay for human Pregnane X Receptor Element (PXRE) (AID 2282957)", "details": "HepG2 Attagene CIS-FACTORIAL PXRE reporter, mRNA; actives raise or lower the signal", "summary_of_the_method": "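Bidirectional activity, baselined to DMSO, derived from reporter mRNA fluorescence (RT-PCR plus capillary electrophoresis) in HepG2 cells bearing cis-promoter reporter units, 24 h exposure.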"}}, "note": "Calls of active or inactive are those of the source. Rule for the calls: active = hit-call score of the fitted dose curve at least 0.9, where 1 is the maximum; inactive = score below 0.9.", "data": [{"smiles": "CCCCCCCCCCCC(=O)NCCCN(C)C", "values": [{"measurement": "AC50", "setting": "[1]", "value": "20.3 µM (active)"}, {"measurement": "outcome", "setting": "[2]", "value": "inactive"}, {"measurement": "outcome", "setting": "[3]", "value": "inactive"}, {"measurement": "outcome", "setting": "[4]", "value": "inactive"}, {"measurement": "outcome", "setting": "[5]", "value": "inactive"}, {"measurement": "AC50", "setting": "[6]", "value": "20.3 µM (active)"}, {"measurement": "AC50", "setting": "[7]", "value": "17.2 µM (active)"}, {"measurement": "outcome", "setting": "[8]", "value": "inactive"}, {"measurement": "AC50", "setting": "[9]", "value": "14.9 µM (active)"}, {"measurement": "AC50", "setting": "[10]", "value": "16.9 µM (active)"}, {"measurement": "outcome", "setting": "[11]", "value": "inactive"}, {"measurement": "outcome", "setting": "[12]", "value": "inactive"}, {"measurement": "AC50", "setting": "[13]", "value": "18.1 µM (active)"}, {"measurement": "outcome", "setting": "[14]", "value": "inactive"}, {"measurement": "AC50", "setting": "[15]", "value": "17.5 µM (active)"}, {"measurement": "AC50", "setting": "[16]", "value": "19.8 µM (active)"}, {"measurement": "outcome", "setting": "[17]", "value": "inactive"}, {"measurement": "AC50", "setting": "[18]", "value": "19.6 µM (active)"}, {"measurement": "AC50", "setting": "[19]", "value": "5.26 µM (active)"}]}, {"smiles": "CC1=CC(=O)c2ccccc2C1=O", "values": [{"measurement": "outcome", "setting": "[1]", "value": "inactive"}, {"measurement": "outcome", "setting": "[2]", "value": "inactive"}, {"measurement": "outcome", "setting": "[3]", "value": "inactive"}, {"measurement": "outcome", "setting": "[4]", "value": "inactive"}, {"measurement": "outcome", "setting": "[5]", "value": "inactive"}, {"measurement": "outcome", "setting": "[6]", "value": "inactive"}, {"measurement": "outcome", "setting": "[7]", "value": "inactive"}, {"measurement": "outcome", "setting": "[8]", "value": "inactive"}, {"measurement": "outcome", "setting": "[9]", "value": "inactive"}, {"measurement": "outcome", "setting": "[10]", "value": "inactive"}, {"measurement": "outcome", "setting": "[11]", "value": "inactive"}, {"measurement": "outcome", "setting": "[12]", "value": "inactive"}, {"measurement": "outcome", "setting": "[13]", "value": "inactive"}, {"measurement": "outcome", "setting": "[14]", "value": "inactive"}, {"measurement": "outcome", "setting": "[15]", "value": "inactive"}, {"measurement": "outcome", "setting": "[16]", "value": "inactive"}, {"measurement": "outcome", "setting": "[17]", "value": "inactive"}, {"measurement": "outcome", "setting": "[18]", "value": "inactive"}, {"measurement": "AC50", "setting": "[19]", "value": "11.1 µM (active)"}]}]}
